The whole screen tested about 1,400 compounds, of which about 30 (2%) were called active. Roughly 15% stayed inconclusive and do not appear here. The sample holds actives, similar compounds and a random draw of the others, so the mix is not that of the screen. A number with no mark means an inactive call. Calls come from the whole dose curve; as a rule, active = well fitted inhibition curve with a large enough effect; inconclusive = small, poorly fitted or top-dose-only effect; inactive = flat fitted curve, though single readings scatter.
% is set by controls: 0 for no effect and ±100 for the full control effect; potency is the fitted concentration of half-maximal effect.

The test can be described thus: Firefly Luciferase Counterscreen for Inhibitors of ATXN expression. As to conditions: luminescence; series mostly up to 57.5 µM; activity change, negative = inhibition: at the top concentration. An excerpt: University of Utah School of Medicine, Salt Lake City, Utah
Spinocerebellar ataxia type 2 (SCA2) is a multisystem neurodegenerative disease caused by a dominantly acting mutation leading to expansion of a polyQ domain in the ataxin-2 protein (ATXN2). SCA2 patients develop progressive ataxia and later lose function in other neuronal systems. Prominent parkinsonian signs develop in some patients. Like many neurodegenerative disorders, no symptomatic or disease-modifying treatments are known.
The primary objective of the proposed research is to identify compounds inhibiting ATXN2 expression and to test them for efficacy in SCA2 mouse models. We have developed a cell-based assay paired with an in vivo mouse model using identical luciferase expression constructs. This approach takes advantage of an ATXN2-luciferase transgene, with the luciferase gene flanked by the upstream and downstream portions of the ATXN2 gene. Here we describe a 5-7 dose quantitative high thoroughput screen (qHTS) for compounds lowering ATXN2 expression. We screened the NIH Molecular Libraries Small Molecule Repository (MLSMR) and NCGC's mechanistically annotated (MIPE) and drug repurposing (NPC) collections of compounds for lowering expression of an ATXN2-luciferase reporter in HEK-293 cells. The assay is a multiplexed cell viability assay to ensure target reduction in the absence of cytotoxicity. Secondary qHTS assays included a CMV-luciferase reporter expressed in HEK-293 cells as well as a biochemical assay using recombinant luciferase to detect inhibitors of the reporter enzyme. Compounds that inhibit ATXN2 expression but is not cytotoxic were selected for confirmatory and secondary screens.
PROTOCOL TABLE (as described by Inglese J, Shamu CE and Guy RK. 2007)
SEQUENCE No. (e.g., 1, 2, 3, etc.); […] (e.g., Cells, Incubation, Reagent, etc.); VALUE; DESCRIPTION.
2; Compounds; 23 nL; Kalypsis pintool (Wako USA) equipped with a 1536-well pin head.
3; Enzyme; 1 uL; recombinant firefly luciferase (prepared in 50 mM Tris HCl pH7.5, 10 mM MgCl2, 0.05% BSA, 0.01% Tween20) at final concentration of 10 nM. Wells containing buffer only were used as control (set as 100% inhibition when normalizing data).
4; Incubation; 10 min; room temperature.
5; Detection; Luminescence; Viewlux plate reader (PerkinElmer).
NOTES (numbers refer to Sequence numbers above)
1. Luciferase substrate is added to 1536 well, Greiner white assay plate. Evaporation was prevented by covering assay plates with metal lids containing holes to allow gas diffusion.
2. Compounds were added in a dose response manner with the final concentrations of 57, 11.4, 2.28, 0.46, 0.091, 0.018, 0.0037 uM. Vehicle-only plates, with DMSO being pin-transferred to columns 5-48, were inserted uniformly at the beginning and the end of each library to monitor and record any shifts in assay performance.
3. Recombinant firefly luciferase (10 nM final concentration) is added to the assay plate.
5. End-point luminescence is then measured on the Viewlux (PerkinElmer) imager equipped with a clear emission filter using a 2 sec exposure.
Inglese J, Shamu CE and Guy RK, Reporting data from high throughput screening of small molecule libraries, Nature Chemical Biology, 2007, 3(8): 438-441. doi.org/10.1038/nchembio0807-438.
A general note: Counterscreens check selectivity or assay interference.
Take `C[C@@H]1CN([C@H](C)CO)S(=O)(=O)c2ccc(-c3ccc(C#N)cc3)cc2O[C@H]1CN(C)C(=O)Nc1cc(F)ccc1F`: the “activity change, negative = inhibition” value was 4.48%.

Take `CC1(C)Cc2ccccc2C2=NNC(=O)C2=N1`: the “activity change, negative = inhibition” value was -3.52%.

With `C=CCc1cccc(/C=N/NC(=O)CCC(=O)Nc2ccc(F)cc2)c1O`, the “activity change, negative = inhibition” value was 2.3%.

Turning to `CC1(C(=O)NCc2ccccc2Br)CCN1C(=O)Cc1ccc(-c2ccccc2)cc1` (stereo not given), the “activity change, negative = inhibition” value is -4.03%.

`CCOc1ccc(-n2c(-c3ccccc3)c[n+]3c2CCCCC3)cc1`: the “activity change, negative = inhibition” value is -2.5%.

`Cc1cc2oc3cc(NCCC4CCCN4C)ccc3c(=O)c2cc1C` (stereo not given): the Potency is 10 µM (active).

With `CC(OC(=O)c1cc(Br)ccc1O)C(=O)Nc1ccc(S(=O)(=O)N2CCCC2)cc1` (stereo not given), the “activity change, negative = inhibition” value was -2.03%.

As for `COc1ccc(-c2cc(C3CCN(c4ccc(C(C)=O)cc4[N+](=O)[O-])CC3)[nH]n2)cc1`, the “activity change, negative = inhibition” value is -6.65%.

For the compound `CN(C)CCCN(C(=O)c1ccco1)c1nc2ccc(Br)cc2s1`, the “activity change, negative = inhibition” value was -9.87%.

With `Cc1nc2c(OCc3ccc(C#N)cc3)cccn2c1N(C)Cc1cccs1`, the “activity change, negative = inhibition” value was 0.28%.

With `Cc1nc2ccccc2c(=O)n1/N=C/c1c(O)ccc2oc3c(c12)CCCC3`, the “activity change, negative = inhibition” value is -0.379%.

For the compound `COc1ccc(CSCC(=O)N/N=C/c2ccccc2O)cc1`, the “activity change, negative = inhibition” value was -4.55%.

For the compound `CC(=O)NC(c1ccccc1)c1cc(Cl)c2cccnc2c1O` (stereo not given), the “activity change, negative = inhibition” value is -12.7%.

Take `Fc1ccc(Nc2nnc(C(F)(F)F)s2)cc1Cl`: the “activity change, negative = inhibition” value is -13.2%.

In the case of `Cc1cc([N+](=O)[O-])nn1Cc1ccc(C(=O)N/N=C/c2ccc(O)cc2O)cc1`, the “activity change, negative = inhibition” value was 6.39%.

`COc1cccc2c1C1COC3C4CC(C(=O)O)C(C(C2)N13)N4C` (stereo not given): the “activity change, negative = inhibition” value is 2.05%.

Take `COc1ccccc1/C=C/CN1CCCC(CO)(Cc2cccc(Cl)c2)C1` (stereo not given): the “activity change, negative = inhibition” value was 2.16%.

`CS(=O)(=O)Nc1cccc(NC(=O)c2cccc3c(-c4cccc(C(N)=O)c4)coc23)c1`: the Potency is 14.1 µM (active).

Consider `NC(c1csc(NC(=O)c2cccc(OC(F)(F)F)c2)n1)c1ccccc1Cl` (stereo not given), for which the “activity change, negative = inhibition” value was -0.688%.

Regarding `CC[n+]1ccccc1/C=C1\Sc2ccc(C)cc2N1C`, the “activity change, negative = inhibition” value was -0.952%.

For the compound `CS(=O)(=O)c1ccc(Nc2nc(C(N)Cc3ccc(Cl)cc3)cs2)cc1` (stereo not given), the “activity change, negative = inhibition” value is 0.635%.

`C(=N\Nc1ccc2nncn2n1)/c1ccccn1`: the “activity change, negative = inhibition” value is -5.45%.

With `CCOC(=O)c1c(C)sc2c1N(C(=O)CN(CC)CC)c1cc(Cl)ccc1S2`, the “activity change, negative = inhibition” value was 0.238%.

On to `CC(C)Nc1nc(NCCOc2ccccc2)c2sccc2n1`, for which the “activity change, negative = inhibition” value was 0.974%.

On to `O=C(Nc1ccc(OC(F)(F)F)cc1)N1CCN(c2ccnc3cc(Cl)ccc23)CC1`, for which the “activity change, negative = inhibition” value was 2.31%.

For `COc1ccc(/C=C2\CN(Cc3ccccc3)C/C(=C\c3ccc(OC)c(O)c3)C2=O)cc1O`, the “activity change, negative = inhibition” value was -1.84%.

For `COc1cc2nc(N(C)C)nc(N)c2cc1OC`, the “activity change, negative = inhibition” value was -5.16%.

As to `O=C(N/N=C/c1sc(N2CCOCC2)nc1-c1ccccc1)c1ccccc1O`, the “activity change, negative = inhibition” value was -18.3%.

Take `OC[C@@H]1CN(Cc2ccc(-c3ccccc3)cc2)C[C@H](n2cnc3c(Nc4ccccc4)ncnc32)O1`: the “activity change, negative = inhibition” value is 1.15%.

As to `CCN1CCS/C1=C\C=C\C1=[N+](CC)CCS1`, the “activity change, negative = inhibition” value is -3.22%.

In the case of `CC(=O)Nc1cccc(-c2ccnc3c2CC(C)(C(=O)Nc2ccc(Cl)c(C(F)(F)F)c2)O3)c1` (stereo not given), the “activity change, negative = inhibition” value is -1.06%.

Take `CC1C(=O)C(C)C(c2cc(Br)ccc2O)NC1c1cc(Br)ccc1O` (stereo not given): the “activity change, negative = inhibition” value was -3.17%.

Turning to `C[C@@H](CN1C2=NC[C@H](Cc3ccccc3)N2C[C@H]1Cc1ccc(O)cc1)NC(=O)CCC1CCCCC1`, the “activity change, negative = inhibition” value is 1.67%.

For the compound `Cc1ccc(N=Nc2ccc(O)c3ncccc23)cc1`, the “activity change, negative = inhibition” value was 3.5%.

With `Cc1cccc(OCC(=O)Nc2ccc3c(c2)nc(CCN2CCN(c4ccccn4)CC2)n3C)c1`, the “activity change, negative = inhibition” value was -8.57%.

As to `O=C(CCCN1C(=O)/C(=C/c2ccccc2Cl)SC1=S)NNC(=O)c1ccc(Cl)cc1Cl`, the “activity change, negative = inhibition” value was 4.34%.

For `CCCCOC(=O)/C=C\C(=O)NC(N)=O`, the “activity change, negative = inhibition” value was 1.17%.

In the case of `Cc1ccc2ccc(C(Nc3ccccn3)c3ccccc3)c(O)c2n1` (stereo not given), the “activity change, negative = inhibition” value was -7.07%.

For the compound `Cc1ccc(S(=O)(=O)N(C)C)cc1NC(=O)c1cncc(Br)c1`, the “activity change, negative = inhibition” value was 3.55%.

With `COc1ccc(/C=C2\SC(=S)N(CCCC(=O)Nc3ccccn3)C2=O)cc1OC`, the “activity change, negative = inhibition” value is -8.48%.

For the compound `O=C(CSc1nnc(-c2ccc(Br)cc2)o1)Nc1cccc(C(=O)O)c1`, the Potency was 3.98 µM (active).

As for `Clc1ccc2nc(-c3ccccn3)c(Nc3ccc4c(c3)OCO4)n2c1`, the “activity change, negative = inhibition” value is -0.752%.

Turning to `Oc1c(C(Nc2cccc(C(F)(F)F)c2)c2ccncc2)ccc2cccnc12` (stereo not given), the “activity change, negative = inhibition” value was 0.225%.

Turning to `CN1CCN(c2cc(-c3cc(O)c4ncccc4c3)ccn2)CC1`, the “activity change, negative = inhibition” value is -1.23%.

Turning to `O=C(CNC(=O)c1ccc(F)cc1)N/N=C/c1cc(Br)ccc1OC(=O)/C=C/c1ccco1`, the “activity change, negative = inhibition” value is -1.3%.

In the case of `Cc1cccn2c(=O)c(/C=C(\C#N)C(N)=O)c(N3CCN(c4cccc(Cl)c4)CC3)nc12`, the “activity change, negative = inhibition” value was 0.85%.

Regarding `O=C(CN1CCCC1)N/N=C/c1c(O)ccc2ccccc12`, the “activity change, negative = inhibition” value is -4.95%.

For `COc1cc(C(=O)NC(=S)NNC(=O)c2cnccn2)cc(OC)c1OC`, the “activity change, negative = inhibition” value is -7.31%.

Take `CN1CCC(N(C)S(=O)(=O)c2ccc(NC(=O)COc3ccc(Br)cc3Cl)cc2)CC1`: the “activity change, negative = inhibition” value was -14.6%.

For `Cc1cc(C(=O)N/N=C/c2cc(Br)cc(Br)c2OC(=O)c2cccc(F)c2)n[nH]1`, the “activity change, negative = inhibition” value is -1.31%.
